From PubChem BioAssay (Tox21) come the findings set out here.

Unmarked numbers belong to inactive results. Records with an inconclusive call do not appear. The source made the active and inactive calls. Unless noted, the call rests on the fitted dose curve; in most records, active means well fitted curve in the direction sought with a large enough effect in the repeat runs; inconclusive means weak or mixed curves; inactive means no such curve, though single readings can be large; an effect the other way counts as inactive or inconclusive.

Experiment [1] is described as follows: A CellTox Green Cytotoxicity Assay to monitor cytotoxicity in HepG2 cells - 24 hour (AID 1224878). Further: nearly all actives have a fitted effect of over 45% in size. In a few lines: (§1)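 HepG2 cells were seeded together with the CellTox Green dye at 600 cells/well, left 5 h at 37 C/5% CO2, then given compounds in DMSO. Fluorescence from dye bound to dead-cell DNA was read repeatedly over 40 h of treatment at 37 C.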
Experiment [2] in a line: A CellTox Green Cytotoxicity Assay to monitor cytotoxicity in HepG2 cells - 40 hour (AID 1224879). Further: nearly all actives have a fitted effect of over 40% in size. The essentials:
as §1

Experiment [3] is described as follows: A CellTox Green Cytotoxicity Assay to monitor cytotoxicity in HEK293 cells - 32 hour (AID 1224881). Further: nearly all actives have a fitted effect of over 40% in size. The essentials:
(§2)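 HEK293 cells premixed with CellTox Green dye were seeded at 600 cells/well and left 5 h at 37 C/5% CO2 before pin transfer of 23 nL compound in DMSO. Fluorescence from dye bound to dead-cell DNA was read during 40 h treatment.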

Experiment [4] is described as follows: A CellTox Green Cytotoxicity Assay to monitor cytotoxicity in HepG2 cells - 0 hour (AID 1224882). Further: nearly all actives have a fitted effect of over 35% in size. The essentials:
as §1

Experiment [5] in a line: A CellTox Green Cytotoxicity Assay to monitor cytotoxicity in HepG2 cells - 32 hour (AID 1224883). Further: nearly all actives have a fitted effect of over 50% in size. In a few lines: as §1
Experiment [6] is described as follows: A CellTox Green Cytotoxicity Assay to monitor cytotoxicity in HEK293 cells - 8 hour (AID 1224884). Further: nearly all actives have a fitted effect of over 35% in size. In a few lines:
as §2

A short description of experiment [7]: qHTS RealTime-Glo MT Cell Viability Assay in HepG2 cells - 16 hour (AID 1224885). Further: nearly all actives have a fitted effect of over 50% in size. The essentials:
(§3)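 Viability was tracked continuously by NanoLuc luminescence from prosubstrate reduced by living HepG2 cells, at successive time points over 40 h of compound exposure. Cells with reagent were preincubated 5 h at 37 °C before compound addition.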
(In general: In qHTS, concentration-response curves come from the screen itself.)

Experiment [8] in a line: qHTS RealTime-Glo MT Cell Viability Assay in HEK293 cells - 24 hour (AID 1224886). Further: top concentration of the series differs between compounds; nearly all actives have a fitted effect of over 50% in size. In a few lines: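 Viability tracked continuously by luminescence as live cells reduce a prosubstrate for NanoLuc; HEK293 cells preincubated 5 h, compound-treated at 37 C, and read at 0, 8, 16, 24, 32 and 40 h.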
The nature of experiment [9]: qHTS RealTime-Glo MT Cell Viability Assay in HEK293 cells - 8 hour (AID 1224887). Further: top concentration of the series differs between compounds; nearly all actives have a fitted effect of over 50% in size. The essentials: (§4)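 HEK293 cells mixed with RealTime-Glo reagents (NanoLuc plus cell-permeant prosubstrate) at 600 cells/well, preincubated 5 h at 37 C/5% CO2, then given 23 nL compound in DMSO. Nonlytic luminescence from viable cells was read at 0, 8, 16, 24, 32 and 40 h.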
Experiment [10] is described as follows: A CellTox Green Cytotoxicity Assay to monitor cytotoxicity in HEK293 cells - 16 hour (AID 1224888). Further: nearly all actives have a fitted effect of over 35% in size. In a few lines:
as §2

A short description of experiment [11]: qHTS RealTime-Glo MT Cell Viability Assay in HepG2 cells - 0 hour (AID 1224889). Further: nearly all actives have a fitted effect of over 50% in size. Further: potency means the concentration at half of the fitted maximal effect. In a few lines: as §3
A short description of experiment [12]: A CellTox Green Cytotoxicity Assay to monitor cytotoxicity in HepG2 cells - 8 hour (AID 1224890). Further: nearly all actives have a fitted effect of over 45% in size. In a few lines:
as §1

The nature of experiment [13]: qHTS assay to identify small molecule antagonists of the estrogen receptor alpha (ER-alpha) signaling pathway using the BG1 cell line in the presence of 0.1 nM 17-beta-estradiol - cell viability counter screen (AID 1259241). Further: nearly all actives have a fitted effect of over 40% in size. The essentials: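 VM7Luc4E2 cells (endogenous full-length ER-alpha, 4xERE-luciferase), cultured 5 days in charcoal-stripped serum, exposed to compounds with 0.1 nM 17beta-estradiol (final) for 22 hr at 37C. Viability read in same wells as live-cell protease fluorescence after 30 min.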

Experiment [14] concerns the target Estrogen receptor (Homo sapiens) (UniProt P03372). Put plainly: qHTS assay to identify small molecule antagonists of the estrogen receptor alpha (ER-alpha) signaling pathway using the BG1 cell line in the presence of 0.1 nM 17-beta-estradiol (AID 1259244). Further: nearly all actives have a fitted effect of over 50% in size. The essentials: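 VM7Luc4E2 cells (endogenous full-length ER-alpha, stable 4xERE-luciferase) were grown 5 days in phenol red-free medium with charcoal-stripped FBS, then exposed 22 h at 37C to compounds plus 0.1 nM (final) 17beta-estradiol; ONE-Glo luminescence read-out.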

A short description of experiment [15]: qHTS assay to identify small molecule phospholipidosis (PLD) inducers (AID 1259344; active means well fitted curve in the direction sought with a large enough effect; an effect the other way counts as inactive or inconclusive). The essentials: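 HepG2 cells on collagen I, attached 4 h at 37 C, were co-treated with compound and LipidTOX Red dye for 24 h at 37 C, then fixed with paraformaldehyde plus Hoechst 33342 and imaged by high-content microscopy for phospholipid accumulation.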
The nature of experiment [16]: qHTS assay to identify small molecule HDAC inhibitors (AID 1259364). Further: top concentration of the series differs between compounds; nearly all actives have a fitted effect of over 45% in size. The essentials:
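Wild-type HCT-116 cells were plated overnight, exposed to compounds for 2 h at 37 °C, then given HDAC-Glo class I/II luminogenic reagent for 30 min at room temperature before luminescence was read.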

Experiment [17] is described as follows: qHTS assay to identify small molecule HDAC inhibitors - cell viability counter screen (AID 1259365). In a few lines:
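Wild-type HCT-116 cells, 1,500/well, cultured overnight, then compound-treated 2 h at 37 C. Viability measured as ATP luminescence with CellTiter-Glo after 30 min at room temperature.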

Experiment [18] is described as follows: qHTS RealTime-Glo MT Cell Viability Assay in HEK293 cells - 0 hour (AID 1224880). Further: top concentration of the series differs between compounds; nearly all actives have a fitted effect of over 45% in size. The essentials:
as §4

Experiment [19] can be described thus: qHTS assay to identify small molecule antagonists of the androgen receptor (AR) signaling pathway using the MDA cell line in the presence of 0.5 nM R1881 - cell viability counter screen (AID 1259242). Further: nearly all actives have a fitted effect of over 45% in size. In a few lines: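 MDA-kb2 cells (human breast carcinoma, stably carrying MMTV-luciferase reporter) were exposed to compounds with 0.5 nM R1881 (final) for 16 hr at 37C, 0% CO2; viability then read as live-cell protease fluorescence (CellTiter-Fluor, 30 min) in the same wells.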

Estrogen receptor (Homo sapiens), sequence (P03372 whole entry, looked up): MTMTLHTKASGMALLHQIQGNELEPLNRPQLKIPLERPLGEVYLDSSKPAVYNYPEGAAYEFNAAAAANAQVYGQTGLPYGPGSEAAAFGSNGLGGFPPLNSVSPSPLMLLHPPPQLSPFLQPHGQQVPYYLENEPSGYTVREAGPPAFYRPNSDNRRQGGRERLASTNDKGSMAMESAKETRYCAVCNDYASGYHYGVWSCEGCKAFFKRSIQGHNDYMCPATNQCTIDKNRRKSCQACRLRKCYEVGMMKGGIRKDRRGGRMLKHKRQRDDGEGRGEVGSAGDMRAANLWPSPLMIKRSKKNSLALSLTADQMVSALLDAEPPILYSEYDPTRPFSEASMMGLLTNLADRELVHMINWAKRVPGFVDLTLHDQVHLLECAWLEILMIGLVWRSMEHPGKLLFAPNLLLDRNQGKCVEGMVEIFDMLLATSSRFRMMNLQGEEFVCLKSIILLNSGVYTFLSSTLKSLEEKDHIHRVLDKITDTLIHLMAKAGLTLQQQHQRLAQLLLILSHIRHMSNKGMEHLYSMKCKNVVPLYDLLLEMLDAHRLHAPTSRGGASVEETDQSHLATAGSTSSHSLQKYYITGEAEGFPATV

As for `C[C@]12C=CC(=O)C=C1[C@@H](F)C[C@@H]1[C@@H]2[C@@H](O)C[C@@]2(C)[C@H]1CC[C@]2(O)C(=O)CO`, the Potency entry in experiment [1], in experiment [2], in experiment [3], in experiment [4], in experiment [5] and in experiment [6] was “inactive” each time. Further, the Potency result in experiment [10], in experiment [12], in experiment [15] and in [16] was “inactive” throughout. The call in experiment [7], in experiment [8], in [9], in [13], in experiment [14] and in [17] was inactive. In experiment [11], the Potency was 10.7 µM (active).

In the case of `CCCCS`, the Potency result in experiment [1], in [2], in experiment [18], in experiment [4], in [5] and in [6] was “inactive” in each case. Moreover, the Potency result in [11], in experiment [12] and in [16] was “inactive” throughout. Further, the compound was classed as inactive in experiment [7], in experiment [8], in experiment [9], in experiment [13], in experiment [19] and in experiment [14]. Besides, the result in [17] was inactive.

For `CCC(C)SSC(C)CC` (centres undefined), the Potency result in experiment [1], in experiment [2], in experiment [18], in experiment [3], in experiment [4] and in experiment [5] was “inactive” each time. Besides, the Potency entry in experiment [10], in experiment [11] and in experiment [12] was “inactive” each time. For the same compound, the outcome in experiment [7], in experiment [8], in [9], in [13], in [19] and in experiment [17] was inactive.

Regarding `Cc1cc2c(cc1CC(=O)c1sccc1S(=O)(=O)Nc1onc(C)c1Cl)OCO2`, the Potency result in [1], in [2], in experiment [3], in experiment [4], in experiment [5] and in experiment [6] was “inactive” throughout. The Potency result in experiment [10], in experiment [12] and in experiment [16] was “inactive” throughout. The result in experiment [7], in experiment [8], in [9], in [13] and in experiment [19] was inactive.

Take `CC(C)C[P+](C)(CC(C)C)CC(C)C`: the Potency entry in [1], in experiment [2], in experiment [18], in [4], in [5] and in experiment [6] was “inactive” throughout. Further, the Potency result in [10], in experiment [11], in experiment [12] and in experiment [16] was “inactive” in each case. Besides, the call in experiment [7], in experiment [8], in experiment [9], in [13], in [19] and in experiment [14] was inactive. Besides, the compound was called inactive in experiment [17].

Take `CC1(C)S[C@@H]2[C@H](NC(=O)Cc3ccccc3)C(=O)N2[C@H]1C(=O)O` (tested in a mixture with another compound): the Potency result in experiment [1], in [2], in experiment [3], in [4], in experiment [5] and in [6] was “inactive” each time. In addition, the Potency result in [10], in experiment [11], in experiment [12], in experiment [15] and in experiment [16] was “inactive” throughout. Besides, the outcome in experiment [7], in [8], in experiment [9], in experiment [13], in experiment [19] and in experiment [14] was inactive. The compound was called inactive in experiment [17].

Turning to `CCCCCCCOC(C)=O`, the Potency entry in experiment [1], in [2], in [18], in [3], in experiment [4] and in experiment [5] was “inactive” each time. Moreover, the Potency entry in experiment [10], in [11], in experiment [12] and in [16] was “inactive” in each case. Further, the outcome in [7], in experiment [8], in [9], in experiment [13], in [19] and in experiment [14] was inactive. Besides, the call in [17] was inactive.

As to `CCOC(=O)CC(C(C)=O)C(C)=O`, the Potency result in [1], in experiment [2], in experiment [18], in experiment [3], in experiment [4] and in [5] was “inactive” throughout. For the same compound, the Potency result in experiment [6], in experiment [10], in experiment [11] and in experiment [12] was “inactive” each time. Moreover, the compound was classed as inactive in experiment [7], in experiment [9], in [13], in experiment [19] and in experiment [17].
